In PubChem BioAssay AID1347426 (Functional Genomics Laboratory (NCATS/FGL), 2020):
Among all 31,000 sequences or so, about 1,400 (4.5%) were called active. Shown is part of a subset that was picked to be rich in actives. A number with no mark means an inactive call.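 The calls were made as follows: active = median seed-adjusted z-score above 1 or below -1; inactive = the rest.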

Assay: Novel Modifiers of Survival Motor Neuron (SMN) Protein: Gene Identification via Genome-wide siRNA Screen;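 also: luminescence tracks full-length SMN protein made from the SMN2 reporter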
Conditions: HEK293T SMN2-luciferase reporter, siRNA knockdown, 72 h; actives lie on both sides
Outline: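 Each of three siRNAs per gene is reverse-transfected (1 pmol) into reporter HEK293T cells whose luciferase output tracks SMN protein level. After 72 h culture, ONE-Glo luminescence is control-normalized, log10-transformed and MAD-standardized; Common Seed Analysis deprioritizes seed-driven hits.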

| Sequence | median seed-adjusted z-score |
| --- | --- |
| GCAGAUCACAUGAAGAGAATT against DHX38 | -0.723 |
| CCGAGUAGCUGAAAUUGUUTT against BCL2L14 | -0.859 |
| GGCUCUACGGUUUCAAGAUTT against CSNK2B | -1.62 (active) |
| GAUUGCAGCCAAUCCCUUUTT against TBX6 | 0.144 |
| GCAGAUAAGUGAACGAGAUTT against SAMHD1 | -1.33 (active) |
| GGAGUUCAUCCGUCAAGUUTT against BIRC3 | -0.644 |
| CGAUUGCUUUUCUACCAACTT against SCP2 | 0.413 |
| CCCUCGAAUUCGCAUAGAATT against DIS3 | 0.266 |
| GAUCAUCCCUUGUCUCUUUTT against CHRNA6 | 0.21 |
| GACCCGUUUAUACAACAAATT against MX2 | -0.0346 |
| GCUCAGCAUUGUCUGCAAATT against RNASE6 | 0.832 |
| CUUCAUAUUUGACACCUAUTT against SLC25A26 | 0.0213 |
| GAAUGAAGGUUUAUAUUGATT against EPHB3 | -0.407 |
| GCGAGCCGCUUAUGUGGAATT against TCF21 | -0.15 |
| AGAUGUGAAGCUCAAAUUATT against ETV7 | -0.00772 |
| GCUGGUUAGGAACCGCUCATT against ZNF579 | -0.0604 |
| GAUUCGCAGUUUAGAUGUUTT against PRKAA2 | -0.194 |
| GCAAUUGAAUAUUGGAGUUTT against MED17 | -2.06 (active) |
| GGACAAUCUUAUUCCUAUUTT against CFHR4 | -0.0972 |
| GGCCUACAGCAACAAUGGATT against PCDH24 | 0.345 |
| ACAUGGACGUGAAAGGGAATT against WFIKKN2 | -0.353 |
| GCAUAUCUUCUAACUUGCATT against EVI1 | 0 |
| GCUCAAUUGUCGAUCUUUATT against ERO1LB | 0.565 |
| AGAUGAGGAGUGUCGUCAATT against KLK13 | 0.452 |
| GGGAGAGUGUGCUACGAAATT against NEIL1 | -0.168 |
| GCACCUCACCCAUCAAUGATT against RERE | 0.129 |
| GGUAAAAUCAAGUACCAUATT against TIGD2 | -0.13 |

| Sequence | median seed-adjusted z-score |
| --- | --- |
| AGCGCGUCAUGAUGACCUATT against PER1 | 0.176 |
| GGAUGAGAAAGUCGUGAAATT against TSHZ2 | -0.361 |
| CGCUCACACUGGGUUCCAATT against SLC34A1 | 0.139 |
| AGAAUGUCUUGAUUGUGGATT against HPRT1 | -0.0463 |
| GGACAGAGGGCAACUAUAATT against KCNV2 | -1.13 (active) |
| GAUACACUUUGUCACCAAATT against FLT3LG | -0.166 |
| UGGACUUCGUGGUUCAGCATT against SULT1A1 | -0.26 |
| CCAAGAAGAUCAGCACCUUTT against GPR26 | -1.33 (active) |
| CUACUGGAGCAACACUGUATT against NDUFA4 | 0 |
| GGCUGUACAUCGAUAGCUATT against PGM1 | 0.136 |
| CUCUAUGAAUAUUGUAUUATT against BUD31 | 0.0554 |
| AGAUCGACUUGAUCGUGCATT against CDK10 | 0.327 |
| GGCAGAACCUAUACCAGAATT against MED6 | -2.15 (active) |
| CCAAUGCCCAGAUUAUGUATT against CELSR2 | -0.493 |
| GCACGAUAUUAUGAUCCAATT against PPAT | -1.51 (active) |
| ACAAGAACCCUGACAAUAATT against DNAJB8 | -1.09 (active) |
| GCUAACUACCAAGUCCUAATT against SLC8A1 | 0.221 |
| GGACCAGUCUGCCUAUGUATT against NXF5 | -0.396 |
| UCAGUUACCUGCAUACCAATT against AEBP1 | -0.0536 |
| CAGGAGUGAUUAAACGGUUTT against GNAI3 | 0.0656 |
| GCAAGACCUUUGACUACAATT against SSRP1 | -0.31 |
| CAUCUAGGAUUUUAAGGGATT against ASGR1 | -0.128 |
| GGAUCAAUGAGUUCUCCAUTT against FMOD | -1.32 (active) |
| GCAUCUGCUGUAUCGAUGATT against MCM4 | 0.0057 |
| GGUCCCUGUUGAGAAACGATT against TOP1 | 0.0303 |
| GGCUUAACAUUGAACGAAUTT against CRY2 | 0.0209 |
| CGACUAUGCUUUAGAUUAUTT against MAS1 | -0.0551 |
